Results: the supplement of paper PMC10849652
About 7,900 targets were measured; listed, in parts, are those with a hit and a random draw of the rest. About 0.6% of all pairs of compound and target were hits.

What was measured:
Test in all cases: log2 fold change, soluble protein after heating vs DMSO (PISA); higher = thermal stabilisation; K562 cells, 10 uM, 30 min; active = over 0.2 and 3.5 SD of the protein, either way, in both replicates (recomputed)
[1] = compound: COC1=CC=C(C=C1)CN2C=CC3=C2C=C(C=C3)C(=O)NO
How it was run: (§1)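 K562 cells at 2×10^6 cells/mL were exposed to 10 μM compound for 30 min, then aliquots were heated for 3 min across 48°C-58°C, pooled, and extracted in PBS containing 0.5% NP-40 at 4°C. The supernatant after 21,000xg for 90 min was taken as soluble protein and measured by TMTpro 16plex LC-MS/MS with channel sums equalised. Thermal stability is reported relative to control samples, with values from duplicates. Fold changes are given on a log2 scale.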

filanesib = compound: CON(C)C(=O)N1N=C(c2cc(F)ccc2F)S[C@@]1(CCCN)c1ccccc1 [filanesib]
How it was run: as §1

zotarolimus = compound: CO[C@H]1C[C@@H]2CC[C@@H](C)[C@@](O)(O2)C(=O)C(=O)N2CCCC[C@H]2C(=O)O[C@H]([C@H](C)C[C@@H]2CC[C@H](n3cnnn3)[C@H](OC)C2)CC(=O)[C@H](C)/C=C(\C)[C@@H](O)[C@@H](OC)C(=O)[C@H](C)C[C@H](C)/C=C/C=C/C=C/1C [zotarolimus]
How it was run: as §1

idasanutlin = compound: COc1cc(C(=O)O)ccc1NC(=O)[C@@H]1N[C@@H](CC(C)(C)C)[C@](C#N)(c2ccc(Cl)cc2F)[C@H]1c1cccc(Cl)c1F [idasanutlin]
How it was run: as §1

alisertib = compound: COc1cc(Nc2ncc3c(n2)-c2ccc(Cl)cc2C(c2c(F)cccc2OC)=NC3)ccc1C(=O)O [alisertib]
How it was run: as §1

[2] = compound: COc1cc2nc(-c3cc(F)ccc3O)nc(N[C@@H]3CNC[C@H]3C(C)(C)O)c2cc1OC
How it was run: as §1

gefitinib = compound: COc1cc2ncnc(Nc3ccc(F)c(Cl)c3)c2cc1OCCCN1CCOCC1 [gefitinib]
How it was run: as §1

[3] = compound: COc1cccc2cc(-c3nc([C@H]4CC[C@H](C(=O)O)CC4)n4ncnc(N)c34)[nH]c12
How it was run: as §1

lapatinib = compound: CS(=O)(=O)CCNCc1ccc(-c2ccc3ncnc(Nc4ccc(OCc5cccc(F)c5)c(Cl)c4)c3c2)o1 [lapatinib]
How it was run: as §1

pictilisib = compound: CS(=O)(=O)N1CCN(Cc2cc3nc(-c4cccc5[nH]ncc45)nc(N4CCOCC4)c3s2)CC1 [pictilisib]
How it was run: as §1

[4] = compound: CS(=O)(=O)c1ccc(-c2cnc(N)c(C(=O)Nc3ccccc3)n2)cc1
How it was run: as §1

crizotinib = compound: C[C@@H](Oc1cc(-c2cnn(C3CCNCC3)c2)cnc1N)c1c(Cl)ccc(F)c1Cl [crizotinib]
How it was run: as §1

[5] = compound: C[C@@H]1COCCN1C2=NC(=NC(=C2)C3(CC3)S(=O)(=O)C)C4=C5C=CNC5=CC=C4
How it was run: as §1

[6] = compound: C[C@H](C1=CC=C(C=C1)C(=O)NC2=C3C=CNC3=NC=C2)N
How it was run: as §1

duvelisib = compound: C[C@H](Nc1ncnc2nc[nH]c12)c1cc2cccc(Cl)c2c(=O)n1-c1ccccc1 [duvelisib]
How it was run: as §1

gandotinib = compound: Cc1cc(Nc2cc(CN3CCOCC3)c3nc(C)c(Cc4ccc(Cl)cc4F)n3n2)n[nH]1 [gandotinib]
How it was run: as §1

tozasertib = compound: Cc1cc(Nc2cc(N3CCN(C)CC3)nc(Sc3ccc(NC(=O)C4CC4)cc3)n2)n[nH]1 [tozasertib]
How it was run: as §1

[7] = compound: Cc1cc(SCc2sc(-c3ccc(C(F)(F)F)cc3)nc2C)ccc1OCC(=O)O
How it was run: as §1

doramapimod = compound: Cc1ccc(-n2nc(C(C)(C)C)cc2NC(=O)Nc2ccc(OCCN3CCOCC3)c3ccccc23)cc1 [doramapimod]
How it was run: as §1

ispinesib = compound: Cc1ccc(C(=O)N(CCCN)[C@@H](c2nc3cc(Cl)ccc3c(=O)n2Cc2ccccc2)C(C)C)cc1 [ispinesib]
How it was run: as §1

Measured: log2 fold change

NA, A0A0B4J2A0
inactive: [1] 0.084 | filanesib -0.045 | zotarolimus -0.021 | idasanutlin -0.016 | alisertib 0.129 | [2] -0.029 | gefitinib -0.092 | [3] 0.023 | lapatinib -0.026 | pictilisib 0.05 | [4] -0.087 | crizotinib -0.18 | [5] 0.093 | [6] 0.06 | duvelisib 0.071 | gandotinib -0.087 | tozasertib -0.061 | [7] 0.061 | doramapimod -0.049 | ispinesib -0.121

MRPS9 (UniProt P82933)
inactive: [1] 0.009 | filanesib 0.007 | zotarolimus 0.065 | idasanutlin -0.16 | alisertib 0.076 | [2] -0.021 | gefitinib 0.084 | [3] 0.016 | lapatinib 0.096 | pictilisib -0.049 | [4] -0.001 | crizotinib 0.011 | [5] 0.036 | [6] 0.202 | duvelisib -0.023 | gandotinib -0.054 | tozasertib -0.055 | [7] 0.086 | doramapimod 0.031
active: ispinesib -0.344

NASP (UniProt P49321)
Chain of UniProt P49321 (P49321 whole entry, looked up): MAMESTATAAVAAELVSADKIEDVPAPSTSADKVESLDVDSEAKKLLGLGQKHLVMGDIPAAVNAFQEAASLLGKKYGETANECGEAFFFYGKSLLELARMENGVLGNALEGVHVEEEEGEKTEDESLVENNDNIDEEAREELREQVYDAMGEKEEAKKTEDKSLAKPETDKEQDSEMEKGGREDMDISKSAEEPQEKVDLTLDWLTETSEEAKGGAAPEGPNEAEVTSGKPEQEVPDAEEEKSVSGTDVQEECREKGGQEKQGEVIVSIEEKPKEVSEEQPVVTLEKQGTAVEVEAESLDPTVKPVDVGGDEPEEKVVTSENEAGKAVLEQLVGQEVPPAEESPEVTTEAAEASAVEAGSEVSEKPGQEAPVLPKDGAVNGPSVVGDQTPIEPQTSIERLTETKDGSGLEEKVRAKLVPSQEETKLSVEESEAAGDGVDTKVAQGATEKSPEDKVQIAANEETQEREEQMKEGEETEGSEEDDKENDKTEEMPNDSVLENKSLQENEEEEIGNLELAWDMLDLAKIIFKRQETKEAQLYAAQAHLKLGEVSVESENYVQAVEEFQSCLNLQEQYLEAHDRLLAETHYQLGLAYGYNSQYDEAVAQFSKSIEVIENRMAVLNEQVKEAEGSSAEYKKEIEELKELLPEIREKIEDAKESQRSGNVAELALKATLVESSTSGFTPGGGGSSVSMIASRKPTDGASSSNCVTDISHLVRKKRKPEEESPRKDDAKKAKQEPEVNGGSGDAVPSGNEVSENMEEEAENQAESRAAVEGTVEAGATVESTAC
inactive: [1] 0.01 | filanesib -0.009 | zotarolimus 0.05 | idasanutlin -0.021 | alisertib -0.03 | [2] 0.029 | gefitinib 0.001 | [3] -0.023 | lapatinib -0.023 | pictilisib 0.007 | [4] 0.005 | crizotinib 0.063 | [5] 0.045 | [6] -0.061 | duvelisib 0.08 | gandotinib -0.066 | tozasertib 0.105 | [7] 0.013 | doramapimod -0.053 | ispinesib 0.06

MYH10 isoform 3 (UniProt P35580)
inactive: [1] 0.092 | filanesib -0.116 | zotarolimus 0.011 | idasanutlin -0.065 | alisertib -0.025 | [2] 0.036 | gefitinib -0.005 | [3] -0.007 | lapatinib -0.006 | pictilisib -0.033 | [4] -0.013 | crizotinib -0.038 | [5] 0.056 | [6] -0.026 | duvelisib 0.023 | gandotinib -0.004 | tozasertib -0.009 | [7] 0.013 | doramapimod 0.009 | ispinesib 0.01

NEDD4L (UniProt Q96PU5)
inactive: [1] -0.027 | filanesib 0.095 | zotarolimus 0.032 | idasanutlin -0.018 | alisertib -0.114 | [2] 0.086 | gefitinib -0.031 | [3] 0.027 | lapatinib -0.025 | pictilisib -0.035 | [4] 0.015 | crizotinib -0.005 | [5] -0.071 | [6] -0.105 | duvelisib 0 | gandotinib 0.015 | tozasertib 0.088 | [7] 0.083 | doramapimod 0.026 | ispinesib -0.037

PAK1 isoform 2 (UniProt Q13153)
inactive: [1] 0.178 | filanesib 0.04 | zotarolimus 0.003 | idasanutlin -0.155 | alisertib 0.086 | [2] -0.007 | gefitinib -0.025 | [3] -0.098 | lapatinib -0.015 | pictilisib 0.183 | [4] 0.009 | crizotinib 0.054 | [5] 0.063 | duvelisib 0.09 | gandotinib -0.098 | tozasertib -0.076 | [7] 0.056 | doramapimod -0.155 | ispinesib 0.084
active: [6] -0.308

OPHN1 (UniProt O60890)
Chain of UniProt O60890 (O60890 whole entry, looked up): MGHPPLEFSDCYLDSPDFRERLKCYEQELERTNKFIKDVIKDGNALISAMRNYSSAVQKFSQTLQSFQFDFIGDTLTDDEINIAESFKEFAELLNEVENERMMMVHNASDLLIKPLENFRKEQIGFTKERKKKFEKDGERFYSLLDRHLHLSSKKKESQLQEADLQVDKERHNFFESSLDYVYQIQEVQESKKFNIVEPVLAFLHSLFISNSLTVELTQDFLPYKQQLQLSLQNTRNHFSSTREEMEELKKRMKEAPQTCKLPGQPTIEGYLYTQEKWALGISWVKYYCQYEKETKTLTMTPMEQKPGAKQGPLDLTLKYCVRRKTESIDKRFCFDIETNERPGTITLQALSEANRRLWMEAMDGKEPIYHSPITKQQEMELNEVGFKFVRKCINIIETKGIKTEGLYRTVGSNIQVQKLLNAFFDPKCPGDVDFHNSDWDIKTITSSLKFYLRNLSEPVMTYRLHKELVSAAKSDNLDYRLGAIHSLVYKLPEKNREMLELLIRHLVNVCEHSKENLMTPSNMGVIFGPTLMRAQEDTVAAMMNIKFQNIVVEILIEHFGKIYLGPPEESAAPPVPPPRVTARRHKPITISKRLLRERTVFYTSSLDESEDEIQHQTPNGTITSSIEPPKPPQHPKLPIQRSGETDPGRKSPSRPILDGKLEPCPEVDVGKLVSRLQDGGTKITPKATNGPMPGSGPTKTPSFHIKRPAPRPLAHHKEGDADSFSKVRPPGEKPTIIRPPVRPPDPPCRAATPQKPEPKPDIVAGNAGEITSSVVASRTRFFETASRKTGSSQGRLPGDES
inactive: [1] -0.261 | filanesib -0.004 | zotarolimus -0.049 | idasanutlin -0.015 | alisertib -0.036 | gefitinib -0.002 | [3] 0.04 | pictilisib 0.242 | [4] 0.011 | crizotinib -0.06 | [5] 0.107 | [6] 0.14 | duvelisib 0.103 | tozasertib -0.035 | [7] -0.21 | doramapimod 0.26 | ispinesib 0.018
active: gandotinib -0.636

NA, A0A2R8Y3M9
inactive: [1] -0.086 | filanesib 0.079 | zotarolimus -0.419 | idasanutlin 0.279 | [2] -0.123 | gefitinib -0.168 | lapatinib -0.037 | pictilisib -0.35 | [4] -0.084 | crizotinib 0.013 | [6] -0.011 | duvelisib -0.299 | gandotinib -0.099 | [7] -0.107 | doramapimod -0.008 | ispinesib -0.125

MYH16 (UniProt Q9H6N6)
Chain of UniProt Q9H6N6 (Q9H6N6 whole entry, looked up): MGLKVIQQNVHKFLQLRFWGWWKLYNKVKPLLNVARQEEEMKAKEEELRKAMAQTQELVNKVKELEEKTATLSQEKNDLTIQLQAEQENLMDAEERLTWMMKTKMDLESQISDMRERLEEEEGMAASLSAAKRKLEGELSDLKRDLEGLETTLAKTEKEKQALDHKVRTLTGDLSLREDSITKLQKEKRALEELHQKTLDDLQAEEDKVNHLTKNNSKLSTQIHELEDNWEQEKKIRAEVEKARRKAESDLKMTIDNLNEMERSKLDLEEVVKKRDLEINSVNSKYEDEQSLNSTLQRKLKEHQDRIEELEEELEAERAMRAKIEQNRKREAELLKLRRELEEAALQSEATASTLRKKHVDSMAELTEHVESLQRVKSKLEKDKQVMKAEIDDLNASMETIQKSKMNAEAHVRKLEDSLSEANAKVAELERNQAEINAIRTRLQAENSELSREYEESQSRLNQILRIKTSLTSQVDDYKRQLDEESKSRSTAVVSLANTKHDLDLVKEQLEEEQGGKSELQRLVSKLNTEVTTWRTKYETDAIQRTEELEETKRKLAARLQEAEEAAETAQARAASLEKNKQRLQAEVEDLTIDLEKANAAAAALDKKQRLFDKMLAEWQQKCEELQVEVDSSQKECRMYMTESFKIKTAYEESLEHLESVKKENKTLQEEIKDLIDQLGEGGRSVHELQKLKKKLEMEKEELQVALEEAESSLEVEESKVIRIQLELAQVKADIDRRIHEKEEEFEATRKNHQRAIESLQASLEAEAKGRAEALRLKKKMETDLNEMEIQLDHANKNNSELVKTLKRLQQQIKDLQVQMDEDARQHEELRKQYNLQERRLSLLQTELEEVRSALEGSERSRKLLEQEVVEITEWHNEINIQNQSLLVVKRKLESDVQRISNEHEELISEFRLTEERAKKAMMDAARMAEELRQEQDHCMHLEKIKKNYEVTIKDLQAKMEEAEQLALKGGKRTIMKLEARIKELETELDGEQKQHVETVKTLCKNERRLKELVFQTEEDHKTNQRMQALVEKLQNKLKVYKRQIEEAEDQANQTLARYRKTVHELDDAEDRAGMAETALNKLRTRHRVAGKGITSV
inactive: filanesib -0.263 | zotarolimus -0.118 | idasanutlin -0.066 | alisertib 0.163 | [2] -0.052 | gefitinib -0.03 | [3] -0.031 | lapatinib 0.204 | pictilisib -0.448 | [4] -0.33 | crizotinib -0.097 | [6] -0.012 | gandotinib -0.279 | tozasertib -0.027 | doramapimod 0.399
active: [1] 0.886

NIPSNAP3B (UniProt Q9BS92)
Chain of UniProt Q9BS92 (Q9BS92 whole entry, looked up): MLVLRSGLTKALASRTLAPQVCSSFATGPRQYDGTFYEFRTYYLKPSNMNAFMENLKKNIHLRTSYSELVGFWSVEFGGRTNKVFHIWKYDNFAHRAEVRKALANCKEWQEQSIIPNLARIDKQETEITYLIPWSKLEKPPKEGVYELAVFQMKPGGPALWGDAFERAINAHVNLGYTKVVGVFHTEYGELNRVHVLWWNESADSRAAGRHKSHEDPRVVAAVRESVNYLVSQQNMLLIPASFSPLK
inactive: [1] -0.033 | filanesib -0.168 | zotarolimus 0.013 | idasanutlin 0.046 | alisertib -0.046 | [2] -0.071 | gefitinib -0.138 | [3] 0.009 | lapatinib -0.09 | pictilisib 0.002 | [4] 0.03 | crizotinib 0.053 | [6] 0.015 | duvelisib -0.18 | gandotinib 0.082 | tozasertib -0.045 | [7] 0.039 | doramapimod -0.102

MRPS26 (UniProt Q9BYN8)
inactive: [1] -0.039 | filanesib 0.09 | zotarolimus 0.04 | idasanutlin -0.145 | alisertib -0.078 | [2] 0.041 | [3] 0.072 | lapatinib 0.074 | pictilisib -0.155 | [4] 0.097 | crizotinib 0.005 | [5] 0.009 | [6] 0.291 | duvelisib 0.002 | gandotinib 0.158 | tozasertib 0.146 | [7] 0.065 | doramapimod 0.059
active: ispinesib -0.421

NOP2 isoform 4 (UniProt P46087)
Chain of UniProt P46087 (P46087 whole entry, looked up): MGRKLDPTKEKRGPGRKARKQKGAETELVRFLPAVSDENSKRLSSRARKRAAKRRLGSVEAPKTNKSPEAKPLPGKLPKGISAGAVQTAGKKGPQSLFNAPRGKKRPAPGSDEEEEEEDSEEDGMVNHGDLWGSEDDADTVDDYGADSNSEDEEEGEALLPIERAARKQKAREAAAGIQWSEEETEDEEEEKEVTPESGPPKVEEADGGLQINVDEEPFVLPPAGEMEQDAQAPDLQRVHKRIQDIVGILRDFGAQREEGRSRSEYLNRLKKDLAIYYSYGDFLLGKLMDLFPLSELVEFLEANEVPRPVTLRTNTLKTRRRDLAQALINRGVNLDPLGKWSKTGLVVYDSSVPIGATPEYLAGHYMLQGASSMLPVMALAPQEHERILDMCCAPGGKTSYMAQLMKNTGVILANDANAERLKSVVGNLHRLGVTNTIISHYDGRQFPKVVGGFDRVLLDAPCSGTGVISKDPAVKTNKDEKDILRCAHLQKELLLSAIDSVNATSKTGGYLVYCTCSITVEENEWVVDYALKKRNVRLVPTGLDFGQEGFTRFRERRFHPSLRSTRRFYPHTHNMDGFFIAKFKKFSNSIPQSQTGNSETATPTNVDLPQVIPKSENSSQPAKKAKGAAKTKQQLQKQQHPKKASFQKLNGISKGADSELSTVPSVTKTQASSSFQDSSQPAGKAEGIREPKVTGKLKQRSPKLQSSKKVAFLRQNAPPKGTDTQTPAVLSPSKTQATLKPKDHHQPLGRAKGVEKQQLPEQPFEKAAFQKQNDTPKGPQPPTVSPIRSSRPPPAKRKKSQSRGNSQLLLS
inactive: [1] -0.053 | filanesib 0.651 | zotarolimus 0.118 | idasanutlin 0.419 | alisertib -0.065 | [2] 0.375 | gefitinib -0.065 | [3] -0.118 | lapatinib 0.456 | pictilisib -0.039 | [4] 0 | crizotinib -0.127 | [5] -0.25 | [6] 0.673 | duvelisib -0.166 | gandotinib 0.231 | tozasertib 0.084 | [7] -0.022 | doramapimod 0.219 | ispinesib 0.163

NCK1 (UniProt P16333)
inactive: [1] 0.049 | filanesib -0.054 | zotarolimus 0.13 | idasanutlin -0.001 | alisertib -0.127 | [2] -0.165 | gefitinib 0.002 | [3] -0.024 | lapatinib -0.066 | [4] -0.077 | crizotinib -0.449 | [5] 0.171 | [6] 0.162 | duvelisib -0.135 | tozasertib 0.061 | [7] 0.076 | doramapimod -0.008 | ispinesib -0.173

MLST8 (UniProt Q9BVC4)
Chain of UniProt Q9BVC4 (Q9BVC4 whole entry, looked up): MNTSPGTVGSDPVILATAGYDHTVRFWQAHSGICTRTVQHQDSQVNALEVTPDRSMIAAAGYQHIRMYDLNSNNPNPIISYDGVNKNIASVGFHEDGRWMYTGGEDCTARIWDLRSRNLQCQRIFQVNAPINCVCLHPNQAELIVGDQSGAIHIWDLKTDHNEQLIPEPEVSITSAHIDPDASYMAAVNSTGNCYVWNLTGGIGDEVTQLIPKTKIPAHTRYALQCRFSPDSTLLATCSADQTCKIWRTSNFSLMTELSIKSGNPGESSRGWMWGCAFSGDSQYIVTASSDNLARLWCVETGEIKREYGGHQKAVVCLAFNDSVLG
inactive: [1] 0.1 | filanesib -0.206 | zotarolimus -0.12 | idasanutlin -0.154 | alisertib 0.019 | [2] 0.055 | gefitinib -0.041 | [3] -0.081 | lapatinib -0.039 | [4] -0.07 | crizotinib -0.12 | [5] 0.014 | [6] 0.089 | duvelisib 0.067 | tozasertib 0.006 | [7] 0.079 | doramapimod 0.042

NUMBL (UniProt Q9Y6R0)
inactive: [1] -0.079 | filanesib 0.128 | zotarolimus -0.012 | idasanutlin -0.061 | alisertib -0.168 | [2] 0.005 | gefitinib 0.036 | [3] -0.149 | lapatinib 0.012 | pictilisib -0.022 | [4] 0.13 | crizotinib -0.021 | [5] 0.056 | [6] 0.044 | duvelisib 0.07 | gandotinib -0.025 | [7] 0.108 | doramapimod 0.109 | ispinesib -0.187

MSL1 (UniProt Q68DK7)
Chain of UniProt Q68DK7 (Q68DK7 whole entry, looked up): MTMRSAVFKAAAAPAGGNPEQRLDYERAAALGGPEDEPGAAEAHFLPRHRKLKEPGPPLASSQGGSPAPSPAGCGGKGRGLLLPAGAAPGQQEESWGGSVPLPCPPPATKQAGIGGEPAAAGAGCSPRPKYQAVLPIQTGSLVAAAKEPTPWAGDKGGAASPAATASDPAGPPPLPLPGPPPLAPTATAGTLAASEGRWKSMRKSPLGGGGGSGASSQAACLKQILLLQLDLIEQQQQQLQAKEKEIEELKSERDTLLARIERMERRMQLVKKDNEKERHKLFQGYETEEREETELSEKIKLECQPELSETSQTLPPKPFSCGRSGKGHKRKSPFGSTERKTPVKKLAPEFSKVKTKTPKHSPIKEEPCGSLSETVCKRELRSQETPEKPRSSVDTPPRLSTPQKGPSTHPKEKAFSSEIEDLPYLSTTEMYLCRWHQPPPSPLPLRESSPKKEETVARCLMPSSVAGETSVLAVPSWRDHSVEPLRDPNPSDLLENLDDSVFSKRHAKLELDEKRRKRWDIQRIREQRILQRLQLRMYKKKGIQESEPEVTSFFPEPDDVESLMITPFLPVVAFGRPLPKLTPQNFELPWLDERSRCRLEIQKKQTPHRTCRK
inactive: [1] -0.163 | filanesib -0.013 | idasanutlin -0.113 | alisertib -0.081 | [2] 0.275 | gefitinib 0.04 | [3] -0.012 | lapatinib -0.117 | pictilisib 0.197 | [4] 0.092 | crizotinib 0 | [5] 0.049 | duvelisib 0.195 | gandotinib 0.31 | [7] -0.162 | doramapimod -0.054 | ispinesib -0.078

MRPS16 (UniProt Q9Y3D3)
active: idasanutlin -0.348
inactive: [1] -0.102 | filanesib 0.044 | zotarolimus 0.04 | alisertib 0.02 | [2] -0.054 | gefitinib -0.045 | [3] -0.011 | lapatinib 0.039 | pictilisib -0.03 | [4] 0.061 | crizotinib 0.014 | [5] 0.028 | [6] 0.159 | gandotinib -0.031 | tozasertib 0.05 | doramapimod 0.001 | ispinesib -0.266
